In assay [1] the target is Estrogen receptor (Homo sapiens) (UniProt P03372). Put plainly: CCTE_Deisenroth_AIME_384WELL_LUC_Active: CCTE's 384-well Estrogen Receptor Transactivation Assay with AIME metabolic competence (ERTA luciferase; metabolism positive), Deisenroth Lab (AID 2284030; active = hit-call score of the fitted dose curve at least 0.9, where 1 is the maximum). A digest of the protocol: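 VM7Luc4E2 breast cells were given, for 24 hours, medium pre-incubated for 2 hours with parent chemical (0.002-200 uM, 10 concentrations) and alginate-encapsulated phenobarbital/beta-naphthoflavone-induced rat hepatic S9. Luciferase gain of signal was fitted against 17beta-estradiol; n=4 or more.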

A short description of assay [2]: CCTE_Shafer_MEA_dev_per_burst_spike_percent: CCTE's Neural Network Formation Assay for Percent of Spikes in a Burst, Shafer Lab (AID 2284032). Summed up: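 Value is trapezoidal AUC over recordings on days 5, 7, 9 and 12 of the well-mean fraction of spikes falling in single-electrode bursts; rat cortical cultures exposed continuously from plating, treatment renewed DIV 5 and 9, fitted downward against DMSO.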

The nature of assay [3]: CCTE_Deisenroth_AIME_384WELL_CTox_Active: Cytotoxicity Assessment (CTOX) in CCTE's 384-well Estrogen Receptor Transactivation Assay with AIME metabolic competence (metabolism positive), Deisenroth Lab (AID 2284037; active = hit-call score of the fitted dose curve at least 0.9, where 1 is the maximum;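 also: chemicals first conditioned 2 h by alginate-bound induced rat liver S9 before cells; activity means signal loss indicating cell death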). A digest of the protocol:
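Cytotoxicity in VM7Luc4E2 breast cells, 24 hour, measured as protease-substrate fluorescence loss, after 2-hour metabolic conditioning with induced rat hepatic S9 in alginate microspheres. Concentrations 0.002 - 200 uM, 10 points, bidirectional fitting.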

The target in assay [4] is Estrogen receptor (Homo sapiens) (UniProt P03372). Briefly: CCTE_Deisenroth_AIME_384WELL_LUC_Inactive: CCTE's 384-well Estrogen Receptor Transactivation Assay without AIME metabolic competence (ERTA luciferase; metabolism negative), Deisenroth Lab (AID 2284038; active = hit-call score of the fitted dose curve at least 0.9, where 1 is the maximum;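 also: hits raise estrogen receptor luciferase signal so potencies reflect agonists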). Summed up:
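Metabolism-negative mode: AIME lids stamped in alginate-water, no hepatic S9. 2 h chemical incubation → medium onto VM7Luc4E2 ERTA, 24 h. Readout luciferase luminescence; gain-of-signal fit vs 17beta-estradiol. Conc. 0.002 - 200 uM.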

Assay [5] can be described thus: CCTE_Deisenroth_AIME_384WELL_CTox_Inactive: Cytotoxicity Assessment (CTOX) in CCTE's 384-well Estrogen Receptor Transactivation Assay without AIME metabolic competence (metabolism negative), Deisenroth Lab (AID 2284039; active = hit-call score of the fitted dose curve at least 0.9, where 1 is the maximum;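 also: cell viability via live-cell protease substrate cleaved to fluorescent probe; cells exposed 24 h to medium preincubated 2 h with alginate-water beads without S9; loss of fluorescence signal means loss of viability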). A digest of the protocol:
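Fluorescence from a live-cell protease substrate, read after 24 h in VM7Luc4E2 cells, indicated viability. Test medium came from a 2 h AIME step without hepatic S9 (alginate-water microspheres); concentrations spanned 0.002 - 200 uM, single technical replicate per run.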

A short description of assay [6]: CCTE_Shafer_MEA_dev_active_electrodes_number: CCTE's Neural Network Formation Assay for Number of Active Electrodes, Shafer Lab (AID 2284040; active = hit-call score of the fitted dose curve at least 0.9, where 1 is the maximum;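 as to AC50: potency for loss of active electrodes versus DMSO so lower counts are hits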). Summed up:
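Developing rat cortical networks on MEAs, exposed DIV 0–12. Value is the AUC of active-electrode counts (≥5 spikes/min) from days 5, 7, 9, 12, relative to DMSO.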

Assay [7] concerns the target Estrogen receptor (Homo sapiens) (UniProt P03372). Put plainly: CCTE_Deisenroth_AIME_384WELL_LUC_Shift: CCTE's 384-well Estrogen Receptor Transactivation Assay with AIME metabolic competence data shift (ERTA luciferase; difference in metabolism positive and negative), Deisenroth Lab (AID 2284041).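 Also: shift is response with S9 minus without S9 so positive means metabolism raised ER signal.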 Summed up:
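Test chemicals (0.002–200 uM, 10-point) were pre-incubated 2 h with alginate microspheres containing phenobarbital/beta-naphthoflavone-induced male Sprague Dawley rat liver S9 or water, then medium was transferred to VM7Luc4E2 cells for 24 h luciferase readout; shift = S9-positive minus S9-negative normalized response.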

A short description of assay [8]: CCTE_Shafer_MEA_dev_burst_rate: CCTE's Neural Network Formation Assay for Burst Rate, Shafer Lab (AID 2284042). A digest of the protocol: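 Developmental network assay measuring how 12-day exposure of rat cortical neuron cultures alters bursting on extracellular MEA recordings. Values are AUC of well-mean burst rate across four recording days, relative to DMSO vehicle.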

Assay [9] is described as follows: CCTE_Shafer_MEA_dev_bursting_electrodes_number: CCTE's Neural Network Formation Assay for Number of Bursting Electrodes, Shafer Lab (AID 2284043; active = hit-call score of the fitted dose curve at least 0.9, where 1 is the maximum). A digest of the protocol: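 Number of electrodes reaching ≥1 burst every 2 min was recorded at DIV 5, 7, 9 and 12 and collapsed as trapezoidal area under the curve. Cultures were rat cortical neurons on MEA plates, dosed continuously from plating with medium and treatment refreshed on DIV 5 and 9.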

Assay [10] is described as follows: CCTE_Shafer_MEA_dev_per_burst_interspike_interval: CCTE's Neural Network Formation Assay for Burst Interspike Interval, Shafer Lab (AID 2284044). Summed up: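 Mean interspike interval within single-electrode bursts, averaged over bursting electrodes, from rat cortical cultures on MEA plates recorded on days 5, 7, 9 and 12. Continuous compound exposure from plating; trapezoidal AUC fitted downward relative to DMSO.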

A short description of assay [11]: CCTE_Shafer_MEA_dev_burst_duration_mean: CCTE's Neural Network Formation Assay for Mean Burst Duration, Shafer Lab (AID 2284045). A digest of the protocol:
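Mean single-electrode burst duration (first to last spike), averaged over bursting electrodes per well, then integrated as area-under-curve across recordings at days 5, 7, 9 and 12. Rat cortical cultures on MEAs, compound present from plating, refreshed at feeds.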

The nature of assay [12]: CCTE_Shafer_MEA_dev_interburst_interval_mean: CCTE's Neural Network Formation Assay for Mean Interburst Interval, Shafer Lab (AID 2284046).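 Also: well-mean interburst interval of bursting electrodes as AUC over four recording days; curve fitted for decrease in interburst interval relative to DMSO.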 A digest of the protocol:
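Network formation assay in primary rat cortical cultures, exposed from DIV 0 to 12. Mean interburst interval per well, integrated as AUC over four recordings.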

Assay [13] in a line: CCTE_Shafer_MEA_dev_inter_network_spike_interval_mean: CCTE's Neural Network Formation Assay for Mean Inter-network Spike Interval, Shafer Lab (AID 2284047). A digest of the protocol: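 Compound was given at plating to primary rat cortical neurons and renewed with full medium changes on DIV 5 and 9. Extracellular activity was recorded on days 5, 7, 9, 12; AUC values were fitted for loss relative to DMSO control.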

Assay [14] can be described thus: CCTE_Shafer_MEA_dev_network_spike_number: CCTE's Neural Network Formation Assay for Number of Network Spikes, Shafer Lab (AID 2284048).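 Also: synchronized bursts across electrodes counted on days 5 7 9 12 and integrated as AUC.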 Summed up:
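Number of network spikes (coordinated firing across electrodes) recorded on days 5, 7, 9 and 12 and summarised as area under the curve. Rat cortical cultures on MEA, continuous compound exposure with full medium/treatment exchange at DIV 5 and 9.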

The nature of assay [15]: CCTE_Shafer_MEA_dev_network_spike_peak: CCTE's Neural Network Formation Assay for Mean Number of Electrodes in Network Spike, Shafer Lab (AID 2284049).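 As to AC50: fitted for loss of signal meaning fewer electrodes in network spikes than DMSO.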 Summed up: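 Rat cortical primary culture, 1.5 x 10^5 cells/well, 48-well MEA (16 electrodes/well). Dosing day 0 through DIV 12, full media/compound exchange DIV 5, 9. AxIS adaptive spike detection; AUC over days 5/7/9/12; loss-of-signal vs DMSO.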

Assay [16] in a line: CCTE_Shafer_MEA_dev_spike_duration_mean: CCTE's Neural Network Formation Assay for Mean Spike Duration, Shafer Lab (AID 2284051).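 Also: mean network spike duration pooled as area under curve over DIV 5 to 12 recordings.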 A digest of the protocol:
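With DMSO as baseline, loss of mean network spike duration was scored from extracellular recordings of rat cortical neurons on MEA plates. Exposure spanned plating to DIV 12; the four recording days were collapsed into one AUC value.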

A short description of assay [17]: CCTE_Shafer_MEA_dev_network_spike_duration_std: CCTE's Neural Network Formation Assay for Standard Deviation of Network Spike Duration, Shafer Lab (AID 2284052).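 Also: hits are decreases in network spike duration SD versus DMSO vehicle.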 Summed up:
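Developing networks of rat cortical neurons were exposed over twelve days in vitro on 48-well MEA plates. Trapezoidal AUC of recordings (DIV 5–12) was analysed for signal loss relative to DMSO vehicle.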

Assay [18] is described as follows: CCTE_Deisenroth_AIME_96WELL_CTox_Active: Cytotoxicity Assessment (CTOX) in CCTE's 96-well Estrogen Receptor Transactivation Assay with AIME metabolic competence (metabolism positive), Deisenroth Lab (AID 2284028; active = hit-call score of the fitted dose curve at least 0.9, where 1 is the maximum). A digest of the protocol:
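Cytotoxicity in VM7Luc4E2 breast cells after 24 h exposure to medium from a 2 h metabolic pre-incubation with induced rat hepatic S9 in alginate microspheres; fluorescent live-cell protease readout, 10-point series 0.002–200 uM, n=4.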

A short description of assay [19]: CCTE_Deisenroth_AIME_96WELL_CTox_Inactive: Cytotoxicity Assessment (CTOX) in CCTE's 96-well Estrogen Receptor Transactivation Assay without AIME metabolic competence (metabolism negative), Deisenroth Lab (AID 2284029; active = hit-call score of the fitted dose curve at least 0.9, where 1 is the maximum). A digest of the protocol: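 Cytotoxicity in VM7Luc4E2 breast cells was scored as loss of fluorescent signal from a live-cell protease substrate 24 h after exposure, using bidirectional curve fitting. Test media came from a 2 h metabolism-negative pre-incubation (alginate-water, no hepatic S9) of compounds at 0.002-200 uM, with at least four replicates.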

A further assay concerns DIO2 (gene 1734). Briefly: CCTE_GLTED_hDIO2: CCTE's human Deiodinase 2 (DIO2) Inhibition Assay, Great Lakes Toxicology and Ecology Division (GLTED) Lab (AID 2284050; active = hit-call score of the fitted dose curve at least 0.9, where 1 is the maximum). A digest of the protocol: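 Readout: absorbance from Sandell-Kolthoff detection of free iodide released by human DIO2 during a 3 h incubation with chemical. Cell-free format, n=3; activity fitted relative to DMSO negative control.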

Inconclusive results are not listed. Where a structure was tested more than once in an assay, its records may differ in their call. The source made the active and inactive calls. The calls were made as follows, unless noted: active = hit-call score of the fitted dose curve at least 0.9, where 1 is the maximum; inactive = score below 0.9.

Here are results for 10 compounds from PubChem BioAssay (EPA / NIEHS).

Chain of Estrogen receptor (Homo sapiens) (P03372 whole entry, looked up): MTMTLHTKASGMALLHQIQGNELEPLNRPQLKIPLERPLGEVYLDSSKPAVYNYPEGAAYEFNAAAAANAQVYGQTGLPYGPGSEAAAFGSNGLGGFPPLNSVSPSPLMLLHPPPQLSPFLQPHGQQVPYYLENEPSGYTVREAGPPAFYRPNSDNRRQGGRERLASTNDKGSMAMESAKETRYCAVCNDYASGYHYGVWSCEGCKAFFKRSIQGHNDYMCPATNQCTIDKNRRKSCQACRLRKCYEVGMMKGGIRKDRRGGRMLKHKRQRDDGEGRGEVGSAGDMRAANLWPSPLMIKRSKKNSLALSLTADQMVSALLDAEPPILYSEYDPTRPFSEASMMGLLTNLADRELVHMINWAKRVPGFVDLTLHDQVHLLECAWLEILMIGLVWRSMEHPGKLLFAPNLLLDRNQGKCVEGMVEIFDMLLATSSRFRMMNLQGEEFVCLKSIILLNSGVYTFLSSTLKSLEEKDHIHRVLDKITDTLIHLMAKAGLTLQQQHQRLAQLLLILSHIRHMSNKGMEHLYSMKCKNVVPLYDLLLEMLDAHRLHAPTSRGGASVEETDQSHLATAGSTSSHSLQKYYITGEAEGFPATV

One may read the AC50 as the midpoint of the concentration-response curve, whichever way the signal moves. For `O=S(=O)(O)C(F)(F)C(F)(F)C(F)(F)C(F)(F)C(F)(F)C(F)(F)F`, the call in [1], in assay [2], in [3], in assay [4], in assay [5] and in assay [6] was inactive. The outcome in assay [7], in assay [8], in assay [9], in assay [10], in assay [11] and in assay [12] was inactive. The outcome in [13], in [14], in assay [15], in assay [16] and in assay [17] was inactive. For the same compound, the AC50 in assay [6] was 3.97 µM (active); in assay [15], 9.07 µM (active).

Turning to `c1cc2ccc3cccc4ccc(c1)c2c34`, the call in [18], in assay [19], in assay [1], in assay [2], in assay [3] and in assay [4] was inactive. The compound was called inactive in assay [6], in assay [7], in assay [8], in assay [9], in [10] and in [11]. Further, the call in assay [12], in [13], in assay [14], in [15], in assay [16] and in assay [17] was inactive. In assay [5], the AC50 was 0.0782 µM (active).

For the compound `CCCN(CCC)N=O`, the compound was classed as inactive in assay [1], in assay [3], in assay [4], in assay [5] and in assay [7].

On to `Cc1ccccc1O`, for which the result in assay [1], in assay [4] and in [5] was inactive.

Consider `COc1ccc(O)c(C(C)(C)C)c1`, for which the compound was classed as inactive in assay [1], in assay [2], in [3], in assay [4], in assay [7] and in [8]. Further, the compound was classed as inactive in [10], in assay [11], in assay [12], in assay [13], in assay [14] and in assay [15]. Besides, the compound was classed as inactive in [16] and in assay [17].

With `Clc1ccc(C(Cl)(Cl)Cl)cc1`, the call in assay [1], in assay [3], in [4], in assay [5] and in [7] was inactive. Also, the AC50 in the assay with DIO2 (gene 1734) is 61.7 µM (active).

Turning to `c1ccc(-c2ccccc2)cc1`, the AC50 was 88 µM (active) in assay [1] and 80.7 µM (active) in assay [7]. Besides, the compound was classed as inactive in [3], in assay [4] and in assay [5].

Consider `CN(C)CCO`, for which the compound was called inactive in assay [1], in [3], in assay [4] and in assay [7].

On to `CCOCCOC(C)=O`, for which the compound was classed as inactive in assay [1], in assay [3], in assay [4], in [5] and in [7].

Regarding `ClC1=C(Cl)[C@]2(Cl)[C@@H]3[C@H]4C[C@H]([C@@H]5O[C@H]45)[C@@H]3[C@@]1(Cl)C2(Cl)Cl`, the AC50 was 2.76 µM (active) in [1] and 1.75 µM (active) in assay [7]. The compound was called inactive in assay [2], in assay [4], in assay [5], in [6], in assay [8] and in [9]. Besides, the compound was called inactive in [10], in assay [11], in [12], in assay [14], in assay [15] and in [16]. Besides, the outcome in assay [17] was inactive.
